Drawing on PubChem BioAssay (NCATS), this text covers max response for 17 compounds.

Records with an inconclusive call do not appear. The source made the active and inactive calls. The call rests on the fitted dose curve; in most records, active means well fitted curve in the direction sought with a large enough effect; inconclusive means small, poorly fitted or top-dose-only effect, or another doubt; inactive means no such curve, though single readings can be large or run the other way.
On the % scale 0 is the no-effect control and ±100 the full control effect.

The assay in a line: qHTS Assay for Identifying Gametocytocidal Compounds (AID 743244).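 Further: actives lower the fluorescent signal which means gametocytes are killed.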 The note with it: P. falciparum 3D7 stage III-V gametocytes, alamarBlue, 72 h; max response: stronger effect = lower value. In a few lines: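 Late gametocytes (III–V), P. falciparum 3D7; 72 h drug, then 24 h alamarBlue; resazurin reduction read by fluorescence.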
(In general: qHTS replaces the single test concentration by a dilution series.)
Turning to `CO[C@@]1(NC(=O)C(C(=O)O)c2ccc(O)cc2)C(=O)N2C(C(=O)O)=C(CSc3nnnn3C)CO[C@@H]21` (some centres not stated), the max response was 2.23% (inactive).

With `O=C(O)Cc1cn(-c2ccccc2)nc1-c1ccc(Cl)cc1`, the max response is 6.52% (inactive).

Consider `O=C(O)c1ccccc1OP(=O)(O)O`, for which the max response is -5.84% (inactive).

For `CCCCCCCC(=O)OCC(O)CO` (configuration not stated), the max response was 0.163% (inactive).

With `COc1cc(O)cc(O)c1`, the max response was -9.75% (inactive).

For the compound `CC(CSC(=O)c1ccccc1)C(=O)N1C[C@@H](Sc2ccccc2)C[C@H]1C(=O)O` (some centres not stated), the max response is 2.09% (inactive).

On to `O=C(O)CNC(=O)c1ccccc1I`, for which the max response was -0.623% (inactive).

As to `CC(C(=O)O)c1ccc2c(c1)Cc1cccnc1O2` (configuration not stated), the max response is -8.08% (inactive).

Regarding `Cc1cc(NC(=O)C2=C(O)c3ccccc3S(=O)(=O)N2C)no1`, the max response is -9.54% (inactive).

On to `Cc1[nH]c(C)c(Cl)c(=O)c1Cl`, for which the max response is -2.25% (inactive).

With `CCN(CC)CC1CCCCN1CC(=O)N1c2ccccc2C(=O)Nc2cccnc21` (configuration not stated), the max response is 3.31% (inactive).

For the compound `CCCCCCCCCCC(CO)CCCCCCCC` (configuration not stated), the max response was -4.55% (inactive).

Turning to `Cc1ncc(CO)c(CN)c1O`, the max response was 6.59% (inactive).

On to `CC(C)CCCC(C)CCCC(C)CCCCC(C)CCCC(C)CCCC(C)C` (configuration not stated), for which the max response was 5.26% (inactive).

Take `NC(=O)c1ccc([N+](=O)[O-])cc1Cl`: the max response is -9.98% (inactive).

Take `CC1(C)[C@@H](OC(=O)CCC(=O)O)CC[C@]2(C)[C@H]3C(=O)C=C4[C@@H]5C[C@@](C)(C(=O)O)CC[C@]5(C)CC[C@@]4(C)[C@]3(C)CC[C@@H]12`: the max response is -6.25% (inactive).

Take `NS(=O)(=O)c1cc(C2(O)NC(=O)c3ccccc32)ccc1Cl` (configuration not stated): the max response is 0.268% (inactive).
